# Measurements published in ChEMBL document CHEMBL3988442, “University of Dundee, Small-Polar-MMV Screening Library” (2021).
# Screen size: about 48,000 compounds; about 13,000 (27%) showed an effect of 50% or more. The list shows a part of the results.
# Test system: Wolbachia pipientis
# Experiment: Anti-Wolbachia Cell-Based Screen
# Type: functional
# Set-up: scale not given: in the data most compounds retested in dose-response had high values
# Details: 5 µM
row,SMILES,Percent Effect [%]
1,COCCN(C)C[C@H]1C[C@@H](CO)CN(C(=O)c2ccn(C)c(=O)c2)C1,96.22
2,O=C(NCCCn1cccn1)C1CCC(=O)N(CC2CCCCC2)C1 (stereo unspecified),-8.272
3,CNC(=O)c1cc(-c2ccccc2OC)[nH]n1,118.3
4,Cc1ccc(C(=O)N2CC3(CCCCC3)c3cc(C(=O)O)ccc32)cn1.O=C(O)C(F)(F)F,-4.08
5,CNc1cc(C)nc(N2CCC3(CC2)[C@H](O)C[C@@H]3OCCO)n1,4.937
6,Cc1cn([C@H]2CCNC[C@]2(C)O)c(=O)[nH]c1=O,91.37
7,Cc1ccc(C)c(NC(=O)Cc2c(C)nc3c(c2C)c(=O)[nH]n3C)c1,0.2479
8,CS(=O)(=O)c1ccc(CNC[C@H]2COCc3nc4cccnc4n32)cc1,-5.618
9,Cc1nc(CN2CCN(CC(=O)Nc3c(C)cccc3C)CC2)no1,0.7695
10,CN(Cc1cc(F)ccc1C#N)CC(C)(CO)CO,8.99
11,Cc1cc(CN2CCN(C(=O)C3CCC3)[C@@H]3CS(=O)(=O)C[C@@H]32)ccc1F,-7.739
12,COc1c(C)cnc(CN2CCC(N(C)C(C)C(N)=O)CC2)c1C (stereo unspecified),-8.935
13,Cc1csc(C(C)(C)NCC(=O)N2CCCC(C(F)(F)F)C2)n1 (stereo unspecified),-11.49
14,CN1C(=O)CC(c2ccccc2)C12CCN(C(=O)c1ccc[nH]1)CC2 (stereo unspecified),-3.808
15,CC(Cn1cccn1)NC(=O)NCCc1cnn(C)c1 (stereo unspecified),-2.639
16,COC(=O)N1CCC(NC(=O)N2CCCC2c2ccsc2)CC1 (stereo unspecified),22.17
17,CC(C)CC(=O)N1CC(=O)c2sc(NCCc3ccccc3)nc2C1,112.3
18,COCCN1CC[C@@H]2O[C@@H](COCC(=O)N3CCCC3)CC[C@@H]21.O=C(O)C(F)(F)F,-7.716
19,CC(C)c1nc(C2CCCN2Cc2ccn(C)c(=O)c2)no1 (stereo unspecified),-1.235
20,Cn1cc(CN2CCC(F)(F)C3(CCN(c4cccc(F)c4)C3)C2)cn1 (stereo unspecified),120.4
21,Cc1csc(CNC(=O)NC(C)c2ccc3c(c2)CCC(=O)N3)n1 (stereo unspecified),108.8
22,CN1C(=O)C[C@@H]2[C@@H]1CCN2S(=O)(=O)Cc1ccccc1,-5.88
23,COC(=O)N1CCCCC1C(=O)N1CCN(c2cccnc2)CC1 (stereo unspecified),-31.63
24,COc1ccc(Cl)cc1CCNC(=O)N(C)CC1CCOC1 (stereo unspecified),11.56
25,CCc1nccn1C1CCCN(C(=O)c2ccc3c(c2)nnn3C)C1 (stereo unspecified),93.39
26,O=C(C1CC=CC1)N1CCc2c(COCc3ccncc3)cncc2C1.O=C(O)C(F)(F)F.O=C(O)C(F)(F)F,-4.118

row,SMILES,Percent Effect [%]
1,Cc1cc(C(=O)N(C)C2CCS(=O)(=O)C2)c2ccc(F)cc2n1 (stereo unspecified),-24.13
2,O=C(c1ccc(C(F)(F)F)cc1)C1CCCN(C(=O)Cn2cnnn2)C1 (stereo unspecified),-1.796
3,CSCC(=O)NC1CCN(C(C)c2ccccc2)CC1 (stereo unspecified),-9.489
4,CCCc1noc(CNC2CCCN(Cc3noc(C4CC4)n3)C2)n1 (stereo unspecified),116.1
5,COC(=O)c1ccccc1NC(=O)c1c(C)cn(C)c1CC(=O)O,101.4
6,NC(=O)c1cccc(CC2CCN(C(=O)Cn3cnnn3)C2)c1 (stereo unspecified),-10.16
7,CC(C)(C)n1ncc2c(=O)[nH]c(N3CC(O)C3)nc21,23.02
8,CC(C)Cc1nc(CN(C)CCOc2ccc(F)cc2)no1,5.016
9,O=c1n(CCSCc2ccccc2Cl)nc2ccccn12,6.647
10,Cc1cc(NCC(=O)N(C)Cc2cccs2)c(C(N)=O)cc1F,8.297
11,O=C(Cn1cc(C2CC2)nn1)NC(c1cc(F)ccc1F)C1CC1 (stereo unspecified),-5.532
12,CCOC(=O)[C@]12CCCN(Cc3nccs3)C[C@H]1CN(C(C)=O)C2.O=C(O)C(F)(F)F,10.79
13,Cc1nn(C)cc1NC(=O)CC1CCN(C(=O)Cc2ccccc2)CC1,152.2
14,Cn1c(C(=O)NC2CCCC2)nc2c1CCN(Cc1ccccc1)C2,4.267
15,CCCN1CCC(CNC(=O)C2(c3ccccc3)CCC2)C1 (stereo unspecified),94.67
16,COC(C)c1noc(CN(C)c2ncc(Br)cn2)n1 (stereo unspecified),13.56
17,Cc1nnc(NC(=O)CSCc2cc(=O)n3ccccc3n2)s1,113.7
18,CN1CCC(NCC2(O)CCCN(Cc3ccccc3F)C2=O)CC1 (stereo unspecified),-22.31
19,O=C(O)CNC(=O)Cc1csc(-c2cccc(Cl)c2)n1,95.07
20,Cc1cn2nc(N3CCCC3C(=O)N3CCSCC3)sc2n1 (stereo unspecified),-34.07
21,CS(=O)(=O)N1CCOC2(CCN(c3ncccn3)CC2)c2ccccc21,-2.489
22,O=C(NC1CC1)C1CN(c2nc3ccccc3s2)CCN1 (stereo unspecified),-6.534
23,CCc1cc(NCCC(F)(F)F)nc(N2CCOCC2)n1,-15.1
24,Cc1cc(-c2nc(-c3cccc(CN4CCOCC4)c3)no2)no1,-11.24
25,O=C(N1CCN(CCO)CC1)C1(O)Cc2ccccc2C1,-5.424
